# From PubChem BioAssay AID1159580 (chemical genetic matrix, 2015)
# Where “and” joins values, the source holds several entries; their conditions need not be identical. Identical values can stand only once. The whole screen tested about 5,500 compounds, of which about 2,000 (36%) were called active. Another 18% or so got no clear call; they are omitted. No stated cut-off is given here; in the data, active means normalized growth mostly below about 0.91 (no sharp cut-off); inconclusive means no clear call, values can overlap the other calls; inactive means mostly above about 0.92. The list shows a part of the results.
# Assay: chemical genetic growth profiling, strain panel (AID 1159580);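 further: tested at 20 µM; growth read once vehicle control cultures reached saturation at 30 °C; 1 = growth at the plate median or of vehicle wells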
# Conditions: S. cerevisiae deletion strains, growth OD
smiles,measurement,setting,value
CC(C)=CCCC1(C)C=Cc2c(O)c3c(c(CC=C(C)C)c2O1)OC12C(=CC4CC1C(C)(C)OC2(C/C=C(/C)C(=O)O)C4=O)C3=O (configuration not stated),normalized growth,"locus YAL013W, strain DEP1, stronger effect = lower value",0.887 (active)
same,normalized growth,"locus YAL021C, strain ccr4, stronger effect = lower value",0.954 (inactive)
same,normalized growth,"locus YAL026C, strain drs2, stronger effect = lower value",0.895 (active)
same,normalized growth,"locus YAL030W, strain snc1, stronger effect = lower value",0.925 (active)
same,normalized growth,"locus YBL061C, strain skt5, stronger effect = lower value",0.87 (active)
same,normalized growth,"locus YBR009C, strain hhf1, stronger effect = lower value",0.803 (active)
same,normalized growth,"locus YBR021W, strain FUR4, stronger effect = lower value",0.99 (inactive)
same,normalized growth,"locus YBR023C, strain chs3, stronger effect = lower value",0.84 (active)
same,normalized growth,"locus YBR171W, strain sec66, stronger effect = lower value",0.979 (inactive)
same,normalized growth,"locus YBR229C, strain ROT2, stronger effect = lower value",0.988 (inactive)
same,normalized growth,"locus YBR231C, strain swc5, stronger effect = lower value",0.559 (active)
same,normalized growth,"locus YBR279W, strain paf1, stronger effect = lower value",0.815 (active)
same,normalized growth,"locus YCL011C, strain gbp2, stronger effect = lower value",0.835 (active)
same,normalized growth,"locus YCL016C, strain dcc1, stronger effect = lower value",0.853 (active)
same,normalized growth,"locus YCL029C, strain bik1, stronger effect = lower value",0.987 (inactive)
same,normalized growth,"locus YCL061C, strain MRC1, stronger effect = lower value",0.907 (active)
same,normalized growth,"locus YCL069W, strain vba3, stronger effect = lower value",0.945 (inactive)
same,normalized growth,"locus YCR088W, strain abp1, stronger effect = lower value",0.943 (inactive)
same,normalized growth,"locus YDL005C, strain med2, stronger effect = lower value",0.959 (inactive)
same,normalized growth,"locus YDL035C, strain GPR1, stronger effect = lower value",0.736 (active)
same,normalized growth,"locus YDL040C, strain nat1, stronger effect = lower value",0.959 (inactive)
same,normalized growth,"locus YDL074C, strain BRE1, stronger effect = lower value",0.691 (active)
same,normalized growth,"locus YDL101C, strain DUN1, stronger effect = lower value",0.894 (inactive)
same,normalized growth,"locus YDL185W, strain tfp1, stronger effect = lower value",0.986 (inactive)
same,normalized growth,"locus YDL192W, strain arf1, stronger effect = lower value",0.901 (active)
same,normalized growth,"locus YDR001C, strain nth1, stronger effect = lower value",0.952 (inactive)
same,normalized growth,"locus YDR069C, strain doa4, stronger effect = lower value",0.821 (active)
same,normalized growth,"locus YDR101C, strain arx1, stronger effect = lower value",0.93 (inactive)
same,normalized growth,"locus YDR137W, strain rgp1, stronger effect = lower value",0.713 (active)
same,normalized growth,"locus YDR150W, strain NUM1, stronger effect = lower value",0.932 (inactive)
same,normalized growth,"locus YDR159W, strain sac3, stronger effect = lower value",0.957 (inactive)
same,normalized growth,"locus YDR162C, strain NBP2, stronger effect = lower value",0.296 (active)
same,normalized growth,"locus YDR195W, strain ref2",1.11 (inactive)
same,normalized growth,"locus YDR297W, strain sur2, stronger effect = lower value",0.889 (active)
same,normalized growth,"locus YDR318W, strain mcm21, stronger effect = lower value",0.879 (active)
same,normalized growth,"locus YDR334W, strain swr1, stronger effect = lower value",0.916 (inactive)
same,normalized growth,"locus YDR335W, strain msn5, stronger effect = lower value",0.902 (active)
same,normalized growth,"locus YDR388W, stronger effect = lower value",0.897 (active)
same,normalized growth,"locus YDR392W, strain spt3, stronger effect = lower value",0.223 (active)
same,normalized growth,"locus YDR502C, strain sam2, stronger effect = lower value",0.849 (active)
same,normalized growth,"locus YEL003W, strain gim4, stronger effect = lower value",0.863 (active)
same,normalized growth,"locus YEL037C, strain rad23, stronger effect = lower value",0.967 (inactive)
same,normalized growth,"locus YEL061C, strain CIN8 (second series), stronger effect = lower value",0.935 (inactive)
same,normalized growth,"locus YEL061C, strain CIN8, stronger effect = lower value",0.881 (active)
same,normalized growth,"locus YER015W, strain faa2, stronger effect = lower value",0.785 (active)
same,normalized growth,"locus YER016W, strain bim1, stronger effect = lower value",0.967 (inactive)
same,normalized growth,"locus YER110C, stronger effect = lower value",0.98 (inactive)
same,normalized growth,"locus YER111C, strain swi4, stronger effect = lower value",0.977 (inactive)
same,normalized growth,"locus YER155C, strain BEM2 (second series), stronger effect = lower value",0.758 (active)
same,normalized growth,"locus YER155C, strain BEM2, stronger effect = lower value",0.83 (active)
same,normalized growth,"locus YER167W, strain BCK2, stronger effect = lower value",0.874 (active)
same,normalized growth,"locus YFR010W, strain ubp6, stronger effect = lower value",0.891 (active)
same,normalized growth,"locus YGL078C, strain dbp3, stronger effect = lower value",0.965 (inactive)
same,normalized growth,"locus YGL086W, strain mad1, stronger effect = lower value",0.892 (active)
same,normalized growth,"locus YGL167C, strain pmr1, stronger effect = lower value",0.915 (inactive)
same,normalized growth,"locus YGL173C, strain kem1, stronger effect = lower value",0.82 (active)
same,normalized growth,"locus YGL227W, strain vid30, stronger effect = lower value",0.985 (inactive)
same,normalized growth,"locus YGL240W, strain doc1, stronger effect = lower value",0.966 (inactive)
same,normalized growth,"locus YGL248W, strain PDE1, stronger effect = lower value",0.791 (active)
same,normalized growth,"locus YGL253W, strain hxk2, stronger effect = lower value",0.877 (active)
same,normalized growth,"locus YGR135W, strain pre9, stronger effect = lower value",0.885 (active)
same,normalized growth,"locus YGR229C, strain SMI1, stronger effect = lower value",0.244 (active)
same,normalized growth,"locus YGR252W, strain gcn5, stronger effect = lower value",0.882 (inactive)
same,normalized growth,"locus YHR013C, strain ard1, stronger effect = lower value",0.605 (active)
same,normalized growth,"locus YHR027C, strain rpn1, stronger effect = lower value",0.894 (active)
same,normalized growth,"locus YHR030C, strain SLT2, stronger effect = lower value",0.85 (active) and 0.869 (inactive)
same,normalized growth,"locus YHR079C, strain IRE1 (second series), stronger effect = lower value",0.98 (inactive)
same,normalized growth,"locus YHR079C, strain IRE1, stronger effect = lower value",0.89 (inactive)
same,normalized growth,"locus YHR094C, strain hxt1, stronger effect = lower value",0.983 (inactive)
same,normalized growth,"locus YHR129C, strain ARP1, stronger effect = lower value",0.808 (active)
same,normalized growth,"locus YHR142W, strain chs7, stronger effect = lower value",0.818 (active)
same,normalized growth,"locus YHR200W, strain rpn10, stronger effect = lower value",0.914 (active)
same,normalized growth,"locus YIL066C, strain RNR3, stronger effect = lower value",0.606 (active)
same,normalized growth,"locus YIL073C, strain SPO22, stronger effect = lower value",0.796 (inactive)
same,normalized growth,"locus YIL125W, strain kgd1, stronger effect = lower value",0.927 (active)
same,normalized growth,"locus YIR030C, strain dcg1, stronger effect = lower value",0.967 (inactive)
same,normalized growth,"locus YJL092W, strain hpr5, stronger effect = lower value",0.946 (inactive)
same,normalized growth,"locus YJL095W, strain BCK1 (second series), stronger effect = lower value",0.871 (active)
same,normalized growth,"locus YJL095W, strain BCK1, stronger effect = lower value",0.732 (active) and 0.878 (active)
same,normalized growth,"locus YJL115W, strain asf1, stronger effect = lower value",0.951 (inactive)
same,normalized growth,"locus YJL129C, strain trk1, stronger effect = lower value",0.653 (active)
same,normalized growth,"locus YJL134W, strain LCB3, stronger effect = lower value",0.982 (inactive)
same,normalized growth,"locus YJL154C, strain vps35, stronger effect = lower value",0.983 (inactive)
same,normalized growth,"locus YJL164C, strain tpk1, stronger effect = lower value",0.758 (active)
same,normalized growth,"locus YJL166W, strain qcr8, stronger effect = lower value",0.77 (active)
same,normalized growth,"locus YJL168C, strain set2, stronger effect = lower value",0.98 (inactive)
same,normalized growth,"locus YJL187C, strain SWE1 (second series), stronger effect = lower value",0.838 (active)
